Reference: paper PMC4336329 (PLoS ONE, 2015)
Screen size: about 310,000 compounds; about 14,000 (4.5%) showed an effect of 50% or more. The effect is printed as a negative number. Shown is part of a subset that was picked to be rich in strong results.

What follows are compounds tested against human ether-à-go-go-related gene (hERG) potassium channel (human, UniProt Q12809) (assay: primary screen, population patch clamp on CHO cells stably expressing hERG; higher = less effect of the substance).
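Further: peak tail current of the secondary pulse compared with the same well before compound.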

Chain of human ether-à-go-go-related gene (hERG) potassium channel (Q12809 whole entry, looked up): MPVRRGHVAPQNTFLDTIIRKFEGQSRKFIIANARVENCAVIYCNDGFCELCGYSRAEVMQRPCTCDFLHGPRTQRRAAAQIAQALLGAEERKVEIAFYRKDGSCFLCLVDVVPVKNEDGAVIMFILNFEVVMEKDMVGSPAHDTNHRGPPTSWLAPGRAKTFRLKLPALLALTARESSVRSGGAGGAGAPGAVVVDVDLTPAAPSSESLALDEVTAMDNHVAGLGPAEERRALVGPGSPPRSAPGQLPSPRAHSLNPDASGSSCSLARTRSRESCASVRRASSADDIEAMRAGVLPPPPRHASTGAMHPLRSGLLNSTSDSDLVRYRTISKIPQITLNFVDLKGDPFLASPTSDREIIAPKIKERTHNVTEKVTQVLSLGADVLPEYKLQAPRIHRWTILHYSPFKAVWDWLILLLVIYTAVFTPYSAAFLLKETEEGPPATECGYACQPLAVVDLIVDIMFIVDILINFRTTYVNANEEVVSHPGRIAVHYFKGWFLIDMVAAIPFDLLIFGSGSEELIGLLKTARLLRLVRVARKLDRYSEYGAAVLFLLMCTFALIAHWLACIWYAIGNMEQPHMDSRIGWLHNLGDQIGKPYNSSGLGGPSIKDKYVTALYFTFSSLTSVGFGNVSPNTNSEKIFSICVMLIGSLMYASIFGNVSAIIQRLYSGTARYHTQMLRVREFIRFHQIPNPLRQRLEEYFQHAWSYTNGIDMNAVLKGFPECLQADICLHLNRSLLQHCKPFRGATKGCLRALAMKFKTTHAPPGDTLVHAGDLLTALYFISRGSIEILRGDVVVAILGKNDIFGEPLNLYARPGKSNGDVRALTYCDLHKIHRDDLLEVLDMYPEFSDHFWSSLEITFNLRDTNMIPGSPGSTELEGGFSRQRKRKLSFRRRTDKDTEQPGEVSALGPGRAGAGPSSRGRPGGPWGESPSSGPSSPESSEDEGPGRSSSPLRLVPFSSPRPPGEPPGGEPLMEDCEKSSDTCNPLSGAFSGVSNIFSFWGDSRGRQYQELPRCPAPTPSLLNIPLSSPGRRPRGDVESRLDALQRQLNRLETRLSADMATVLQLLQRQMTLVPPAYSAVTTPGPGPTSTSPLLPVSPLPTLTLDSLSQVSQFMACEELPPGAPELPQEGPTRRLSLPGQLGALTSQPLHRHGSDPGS

Row | SMILES | hERG current change (%, negative = inhibition) at 10uM [%]
1 | Cc1ccc(CSc2nc3c(c(=O)[nH]2)C(c2ccncc2)C2=C(CCCC2=O)N3)cc1 (stereo not shown) | 9.42
2 | Cc1onc(-c2c(F)cccc2Cl)c1C(=O)N1CCCc2ccccc21 | -21.5
3 | COc1ccc(C2CC(=O)N(c3ccccc3)C3=C2C(=O)CCC3)cc1 (stereo not shown) | 13.1
4 | COc1ccccc1C(=O)Nc1cccc2nc(C)ccc12 | 8
5 | CCOc1cc(CNCc2ccccn2)cc(Cl)c1OCC.Cl | -0.796
6 | CN1CCN(c2ccc(NC(=O)c3cc([N+](=O)[O-])ccc3N3CCOCC3)cc2)CC1 | -2.4
7 | COCCCNC(=O)CNC(=S)N(Cc1ccccc1)Cc1cccnc1 | -9.77
8 | CN1CCN(/N=C/c2c(O)n(CCC3=CCCCC3)c(=S)[nH]c2=O)CC1 | -64.9
9 | CCc1ccc(NC(=O)C2CCN(C(=O)[C@@H]3Cc4ccccc4CN3)CC2)cc1 | -59.5
10 | CCOC(=O)C1CCN(C(=O)COC(=O)c2ccccc2C(=O)c2ccc(Cl)cc2)CC1 | -50.4
11 | Cc1ccc(S(=O)(=O)NNC(=O)C2CCN(Cc3ccccc3)CC2)cc1 | -15.4
12 | Cc1ccc(C(C)C)c(OCCn2ccnc2C)c1.O=C(O)C(=O)O | -35.1
13 | NS(=O)(=O)c1ccc(NC(=O)CN2CCCC2)cc1 | 3.7
14 | CCC(C)(C)n1nnnc1C(c1cccnc1)N1CCN(c2cccc(C(F)(F)F)c2)CC1 (stereo not shown) | -41
15 | COc1ccccc1C(=O)C1CCCN(Cc2ccc3c(c2)OCCO3)C1 (stereo not shown) | -40.5
16 | Cc1cc(N/N=C/c2ccccc2O)c2ccccc2n1 | -72.5
17 | Cc1cc(Cl)ccc1OCCCC(=O)NNC(=O)c1ccncc1 | -30.2
18 | Cc1ccc(NC2=NCCCS2)c(C)c1C | -11.5
19 | O=c1[nH]c(=S)n(CCC2=CCCCC2)c(O)c1C=NCc1cccnc1 | -0.946
20 | Cc1ccnc(NCn2nnc3ccccc32)c1 | 7.69
21 | COc1cccc(OCC(=O)Nc2c3c(nn2-c2ccccc2)CS(=O)(=O)C3)c1 | -48.5
22 | COc1cccc(-c2cc(C(=O)Nc3ccccc3)c3ccccc3n2)c1 | 8.07

Row | SMILES | hERG current change (%, negative = inhibition) at 10uM [%]
23 | Cc1nc2ccc([N+](=O)[O-])cc2c(=O)n1Cc1ccc(Br)cc1 | 7.76
24 | Cc1csc(CNC(=O)c2ccc(OC3CCN(CCc4ccccc4)CC3)cc2)n1 | -55.3
25 | COc1cc(C2Nc3ccccc3C(=O)N2c2ccccc2)c(Br)cc1OCC(=O)O (stereo not shown) | 0.108
26 | CCCn1c(=N)c(C(=O)NC2CCCC2)cc2c(=O)n3cccc(C)c3nc21 | -77.4
27 | O=C(COc1coc(CN2CCN(c3ccccc3)CC2)cc1=O)Nc1ccccc1F | -3.41
28 | CC(C)(C)c1ccc(C(=O)C2CCCN(C(=O)C3CCOCC3)C2)cc1 (stereo not shown) | -7.14
29 | Cc1ccccc1NC(=O)Cc1nc(COC(=O)c2ccc(Cl)c(S(N)(=O)=O)c2)cs1 | -60.9
30 | COC(=O)c1c(SCC(=O)Nc2ccc(C)c(C)c2)nc(=O)[nH]c1C | 2.16
31 | Cc1csc(SCC(=O)NC2CCCCC2)n1 | -1.79
32 | CCn1c(SCC(=O)Nc2ccc(C(C)=O)cc2)nc2nc3c(cc2c1=O)COC(C)(C)C3 | 13.8
33 | Cc1ccc(OCC(=O)O/N=C(\N)Cc2ccc([N+](=O)[O-])cc2)cc1C | -32.7
34 | Cc1ccc(/C=N/NC(=O)CN2CCN(Cc3ccccc3Cl)CC2)o1 | -23.5
35 | COc1ccc(-c2cc3ccccc3n2CC(O)CNCCO)cc1.O=C(O)C(=O)O (stereo not shown) | 3.61
36 | CC(=O)C(C(C)=O)C(c1ccccc1)c1nc2ccccc2[nH]c1=O (stereo not shown) | 14.1
37 | COc1ccc(CCNC(=O)CSc2ccc3nnc(CCNC(=O)c4ccccc4)n3n2)cc1OC | 6.1
38 | c1coc(CNc2nc3ccccc3s2)c1 | 11.1
39 | CCOc1cc(N2CCOCC2)c(OCC)cc1NC(=O)c1nc2nc(C)cc(C)n2n1 | 18.4
40 | CC(=O)N1CCN(c2ccccc2NC(=O)COc2cc(C)cc(C)c2)CC1 | -52.4
41 | Cc1cc(C)c(NC(=O)COC(=O)CCn2c(C)csc2=O)c(C)c1 | -10.6
42 | Cc1cccn2c(=O)c3cc(C(=O)NC4CCCCC4)n(C)c3nc12 | 12.5
43 | O=C(NCCN1CCOCC1)c1ccccc1[N+](=O)[O-] | 1.06
44 | O=C(/C=C/Nc1ccc(S(=O)(=O)Nc2cnc3ccccc3n2)cc1)c1cccnc1 | -12.9

Row | SMILES | hERG current change (%, negative = inhibition) at 10uM [%]
45 | COc1ccc(N2CCN(C(c3ccc4ncccc4c3)c3nnnn3C(C)C)CC2)cc1 (stereo not shown) | -51.7
46 | NS(=O)(=O)c1ccc(CCNC(=O)c2cccc([N+](=O)[O-])c2)cc1 | 11.2
47 | CNC(=O)COC(=O)c1cc(-c2ccccc2)nn1-c1ccccc1 | -5.35
48 | COc1ccccc1C(=O)Nc1ccccc1N1CCN(S(C)(=O)=O)CC1 | -62
49 | CC(=O)N(Cc1ccc(F)cc1)C1=C(NCCc2ccccc2)C(=O)c2ccccc2C1=O | -0.648
50 | O=C(Nc1ccccc1Cl)C1CCN(S(=O)(=O)c2cccc3nonc23)CC1 | 16
51 | C=CCc1cc(OC)ccc1OCC(O)CN1CCN(c2ccc(OC)cc2)CC1.Cl (stereo not shown) | -71.2
52 | Cc1nc2ccccc2c(=O)n1/N=C/c1ccc(O)cc1O | 10.4
53 | COc1ccccc1N(Cc1ccccc1)S(=O)(=O)c1cccc(C(=O)O)c1 | 10.9
54 | O=C1CCCCCN1Sc1ccccc1 | 12
55 | CSCC(=O)N1CCCC(N2CCN(c3cccc(C(F)(F)F)c3)CC2)C1 (stereo not shown) | -48.1
56 | COC(=O)C1=C(C)OC(N)=C(C#N)C1c1cc2cccc(C)c2nc1Cl (stereo not shown) | -5.39
57 | O=C(NCCc1ccccc1)c1ccc(Cl)cc1[N+](=O)[O-] | -0.169
58 | CN(CCOc1ccccc1)C(=O)c1ccc(Cl)c(S(=O)(=O)N2CCCCC2)c1 | -67.4
59 | Cc1cccc(N2CCN(CCCNC(=O)C3CCCN(c4ncnc5c4nc4n5CCCCC4)C3)CC2C)c1 (stereo not shown) | -67.8
60 | CCOC(=O)c1ccc(NC(=O)c2nc[nH]c2C(=O)N2CCc3ccccc3C2)cc1 | 0.122
61 | Cc1ccccc1-c1cc2nc(C)c(Cl)c(=O)n2[nH]1 | -8.26
62 | Cc1cc(=O)[nH]c(Nc2ccc(Cl)cc2)n1 | 15
63 | O=C(c1ccccc1F)N1CCN(c2ccc([N+](=O)[O-])c3ncccc23)CC1 | -68.1
64 | CC12CCC(=O)N1C(C(=O)NCc1ccc(Cl)cc1Cl)CS2 (stereo not shown) | -0.564
65 | OCCC1CN(Cc2ccc3nonc3c2)CCN1Cc1ccsc1 (stereo not shown) | -66.1
66 | COc1cccc(NC(=S)N(Cc2ccccn2)Cc2ccccc2Cl)c1 | 5.73

Row | SMILES | hERG current change (%, negative = inhibition) at 10uM [%]
67 | CCc1ccccc1N(CC(=O)NCc1ccco1)C(=O)CCC(=O)Nc1ccccn1 | -7.41
68 | CCc1ccc(OCC(O)CN2CCN(CCO)CC2)cc1.Cl (stereo not shown) | -15.3
69 | O=C(COc1coc(CN2CCN(c3ccc(F)cc3)CC2)cc1=O)NC1CCCC1 | -53.1
70 | COc1ccc(NC(=O)CN2CCN(c3ccc(F)cc3)CC2)cc1 | -4.62
71 | N#Cc1c(F)cccc1N1CCC(C#N)CC1 | 8.29
72 | CC(C(=O)NCCCc1ccccc1)n1cccc1C(=O)c1ccccc1 (stereo not shown) | -5.48
73 | O=C(O)Cc1ccc(C(=O)c2cccs2)s1 | 11.8
74 | COCc1nc2ccccc2n1Cc1cccc(C)c1 | -12.8
75 | O=C(C1=C[C@H](c2ccc(Br)cc2)C[C@H](OCCCCO)O1)N1CCN(Cc2ccccc2)CC1 | -80.8
76 | COc1ccc(C2C(C#N)=C(/N=C/N3CCOCC3)OC3=C2C(=O)CC(C)(C)C3)cc1OC (stereo not shown) | -13.5
77 | COc1cccc(NC(=O)CN2CCc3ccccc3C2)c1 | 10.3
78 | CC(=O)NCCNC(=O)c1cccc(NS(=O)(=O)c2ccc3c(c2)OCCO3)c1 | -2.65
79 | CCc1nc(N2CCCCC2)c2oc3ccccc3c2n1.Cl | 6.57
80 | CCOC(=O)C(C)NC(=O)c1cn(-c2ccc(OC)cc2)c(=O)c2ccccc12 (stereo not shown) | 5.7
81 | O=C(Nc1cccc(Cl)c1)OC1CN2CCC1CC2 (stereo not shown) | 29.5
82 | Nc1nc2ccccc2cc1S(=O)(=O)c1ccccc1 | 16
83 | CCCCCCN=C(CC)c1c(O)n(CCCC)c(=O)[nH]c1=O | -55.4
84 | CC1CCN(C(=S)SCc2nc(N)nc(Nc3ccccc3)n2)CC1 | -2.72
85 | COc1ccccc1S(=O)(=O)Cc1ccc(C(=O)NCc2ccc(C)cc2)o1 | -28.4
